BoNT-F LC inh – BoNT/F light chain protease inhibitors, primary screen, biochemical, flow cytometry, MLPCN library. Botulinum neurotoxin type F light chain protease (Clostridium botulinum). Multiplex microsphere protease cleavage assay. inhibition, % at 10 µM. 360,000 tested, 0.22% active; in the data active = inhibition above about 35%, passing the limit was not always enough; inconclusive = no clear call, values can overlap the other calls
BoNT A protease – BoNT/A light chain protease inhibitors, primary screen, biochemical, flow cytometry, MLPCN library; Botulinum neurotoxin type A light chain protease (Clostridium botulinum A str. ATCC 3502); multiplex microsphere protease substrate cleavage; inhibition, % at 10 µM; 360,000 tested, 0.17% active; AID 588499, 2011
SARS 3CLpro inh – SARS-CoV 3CLpro protease inhibitors, primary screen, biochemical, quenched FRET; Replicase polyprotein 1ab (Severe acute respiratory syndrome coronavirus), P0C6X7; recombinant SARS-CoV 3CLpro, quenched FRET peptide cleavage; inhibition, % at 6 µM; 290,000 tested, 0.14% active; in the data active = inhibition above about 12%
Autofluor counter – compound fluorescence in toxin protease inhibitor counterscreen | compound autofluorescence counterscreen, microsphere flow cytometry; stronger effect = higher value | fluorescence intensity (test concentration not listed) | 360,000 tested, 3.1% active | AID 624483; in the data active = fluorescence intensity above about 16000; inconclusive = no clear call, values can overlap the other calls
Anthrax LF inh2 – Bacillus anthracis LF protease inhibitors, primary screen, biochemical, multiplex microsphere, MLPCN library | 360,000 tested, 0.12% active | AID 588501, 2011 | inhibition, % at 10 µM | multiplex microsphere protease cleavage assay
DUSP3 inh – VHR1 phosphatase inhibitors, primary screen, biochemical, absorbance, uHTS; recombinant VHR phosphatase, pNPP absorbance; inhibition, % at 13.3 µM; 290,000 tested, 0.52% active; AID 1654, 2009; in the data active = inhibition above about 50%
Target sequence (P51452 whole entry, looked up): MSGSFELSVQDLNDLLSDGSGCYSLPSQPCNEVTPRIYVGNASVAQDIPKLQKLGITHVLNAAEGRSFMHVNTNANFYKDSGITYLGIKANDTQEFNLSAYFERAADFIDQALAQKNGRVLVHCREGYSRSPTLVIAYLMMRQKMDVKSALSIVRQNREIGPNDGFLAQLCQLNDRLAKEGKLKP
Large screens that a line does not name were inactive; ! = a repeat was not active. Most compounds without a hit are left out; they make up all but 3.9% or so of the library. Rule as the data show it, unless noted: active = inhibition above about 30%; inconclusive = no clear call, values can overlap the other calls; inactive = below that.

Cc1ccc(C(=O)NC2CCN(S(=O)(=O)c3ccccc3F)CC2)cc1	none
O=C1/C(=C/c2cccc([N+](=O)[O-])c2)N2CCC1CC2	none
c1coc(-c2nc(-c3ccco3)c(-c3ccco3)nc2-c2ccco2)c1	DUSP3 inh 51 (no result: BoNT-F LC inh, BoNT A protease, Autofluor counter, Anthrax LF inh2)
Nc1c(NCCCN2CCOCC2)c2ccccc2oc1=O	Autofluor counter 21802
CCc1nc2c(OCc3cc(Cl)cc(Cl)c3)cccn2c1N(C)C(=O)c1ccc(OC)cc1	none (no result: SARS 3CLpro inh, DUSP3 inh)
COc1cccc(C2CC(c3ccccc3OC)n3ncnc3N2)c1 (configuration not stated)	none
CCCN1C(=O)c2ccccc2NC1c1ccc(OC)cc1OC (configuration not stated)	none
CC1=NN(c2ccccc2)C(=O)C1CCC#N (configuration not stated)	none (no result: SARS 3CLpro inh, DUSP3 inh)
O=C(OCCc1cc2ccccc2c(=O)o1)N1CCOCC1	none (no result: SARS 3CLpro inh, DUSP3 inh)
Nc1cc(=O)[nH]c(SCC(=O)N2CCCc3ccccc32)n1	Autofluor counter 16983
Cc1[nH]n(-c2ccc([N+](=O)[O-])cc2)c(=O)c1C=NCCN1CCN(C(=O)c2ccc(Br)cc2)CC1	Autofluor counter inconclusive
CCOC(=O)N1CCN(C(=O)COC(=O)c2oc3ccc(OC)cc3c2C)CC1	none
CCCOc1ccc(/C=C/C(=O)Nc2ccc([N+](=O)[O-])cc2C)cc1OC	BoNT A protease inconclusive, Autofluor counter 22086
COC(=O)c1ccccc1N1CCS(=O)(=O)CC1	none
CCSC1=C(C#N)C(c2cccs2)C(C(=O)OC)=C(C)N1 (configuration not stated)	BoNT A protease inconclusive, Autofluor counter 22477
CC(=O)c1ccc(OCCCC(=O)OCC(=O)Nc2ccc3[nH]c(=O)[nH]c3c2)cc1	none (no result: SARS 3CLpro inh, DUSP3 inh)
COc1ccc(-c2onc3ccc(C(=O)/C=C/N(C)C)cc23)cc1	BoNT-F LC inh 45
N#C/C(=C\c1cccc(NC(=O)c2ccccc2Cl)c1)C(=O)NCCc1ccccc1	DUSP3 inh 55
O=C1/C(=C\c2cccs2)N=C(c2cccs2)N1Nc1ccccc1	BoNT-F LC inh 40, BoNT A protease 68, Anthrax LF inh2 50
C/C(=N\NC(=O)c1ccoc1C)c1cccc2ccccc12	none
CCC(CC)n1c(C)cc(=O)n1C(CC)CC	none (no result: SARS 3CLpro inh, DUSP3 inh)
O=C(O)[C@H]1CCCC[C@H]1C(=O)NCCNC(=O)[C@@H]1CCCC[C@@H]1C(=O)O	BoNT A protease inconclusive, Autofluor counter 23932
CCOc1ccc(-c2cc(CCCC(=O)NCCc3ccc(OC)c(OC)c3OC)no2)cc1	Autofluor counter 22608
CCOC(=O)c1sc(=S)n(-c2ccccc2OC)c1N	none
O=C1CCCc2c1cc(-c1ccccc1)n2-c1ccc(O)cc1	none
O=C(NC(CO)(CO)CO)c1coc(=O)c(Br)c1	Autofluor counter 17123
Cc1cc(OC(=O)c2ccccc2C(F)(F)F)c([N+](=O)[O-])c(=O)[nH]1	none
COC(=O)c1ccc(NC(=O)c2sc3nc(-c4ccccc4)cn3c2C)cc1	Autofluor counter 21396
COC(=O)Cc1cc(=O)[nH]c(/N=C(\N)Nc2ccccc2)n1	Autofluor counter 21352
O=C(O)Cn1nnc2ccccc21	none
CCN(CC)C(=O)C1=C(C)N(Cc2ccc(OC)cc2)C(=O)C(CC(=O)NC2CCCCC2)C1 (configuration not stated)	none (no result: SARS 3CLpro inh, DUSP3 inh)
O=C(Cc1ccccc1[N+](=O)[O-])Nc1ccc2c(c1)OCO2	none
O=C(NCC1CCCO1)c1ccc(NC(=O)c2cccc([N+](=O)[O-])c2)cc1 (configuration not stated)	none
O=C(CN1C(=O)CSc2ccc(S(=O)(=O)N3CCCCC3)cc21)NCc1ccccc1	none
Cc1ccc(-c2noc(CCC(=O)Nc3cccc(C(=O)NC4CC4)c3)n2)cc1	none (no result: SARS 3CLpro inh, DUSP3 inh)
CC(=O)Nc1ccc(NC(=O)c2ccccc2N(C)S(C)(=O)=O)cc1	Autofluor counter 24126
CN(C)c1ccc(/C=C/[N+](=O)[O-])cc1	BoNT-F LC inh 48.1, BoNT A protease 50.2
C=CCOc1ccccc1/C=C/C(=O)O	Autofluor counter 22958
N/C(=N/OCC(=O)Nc1cccc2ccccc12)c1nonc1N	Autofluor counter 17291
COC(=O)C1OCOC2C(C(=O)OC)OCOC12 (configuration not stated)	none (no result: SARS 3CLpro inh, DUSP3 inh)
CCCCC(=O)Nc1cccc(NC(=O)c2ccc(Br)cc2)c1	Autofluor counter 24448
Cc1cc(C(=O)NCc2cc(C)n(C)n2)sc1-c1ccccc1	Autofluor counter 18215
COC(=O)c1cc(NC(=O)CSc2nnc(N)s2)ccc1Cl	none
C/C(CC(=O)NCc1ccco1)=N\NC(=O)c1ccc([N+](=O)[O-])cc1Cl	none
Nc1nc(SCC(=O)N2CCCc3ccccc32)n(-c2ccccc2)n1	DUSP3 inh 50.3
CCOC(=O)c1cnn(-c2nc(-c3ccccc3F)cs2)c1C(F)(F)F	BoNT A protease inconclusive, Autofluor counter 19894
O=C(c1cc2nc(-c3ccccc3)cc(C(F)(F)F)n2n1)N1CCOCC1	Autofluor counter 21930
CCn1c(SCC(=O)N2CCCCC2C)nnc1-c1ccco1 (configuration not stated)	none
Cc1noc(C)c1C(=O)Nc1nccs1	none
O=S(=O)(c1ccc(Cl)c(F)c1)N1CCC(c2nc(-c3ccncc3)no2)CC1	Autofluor counter 21243
CCSc1nnc([C@@H](N)Cc2ccccc2)o1	Autofluor counter 21095
COc1ccc(COc2ccsc2C(=O)Nc2ccc(Cl)cc2)cc1	Autofluor counter 19044
Cc1onc(-c2ccccc2)c1-c1n[nH]c(=S)n1-c1ccccc1Cl	Autofluor counter 22416
COc1ccc(OCC(=O)Nc2ccccc2C(=O)Nc2ccc(C(=O)O)cc2)cc1	none
CCCCn1c(CN(Cc2ccccc2)Cc2ccccc2)nc2c1c(=O)n(C)c(=O)n2C	none (no result: DUSP3 inh)
COc1ccc(-c2cc(-c3ccccc3)nc(Cl)n2)cc1OC	DUSP3 inh 51 (no result: BoNT-F LC inh, BoNT A protease, Autofluor counter, Anthrax LF inh2)
CCn1c(=O)cc(OCC(=O)Nc2ccc3c(c2)OCCO3)c2ccccc21	Autofluor counter 19914
COc1ccc(CN/C=C2\CCCCC2=O)cc1	BoNT A protease inconclusive, Autofluor counter 22197
O=C(O)Cn1c(-c2ccccc2)nc2ccccc21	DUSP3 inh 50.8
O=C(Nc1ccc(F)cc1)N1CCN(c2nc3ccccc3s2)CC1	none
Cc1cc2oc3c(c(=O)c2cc1C)C(c1cccc(Br)c1)N(Cc1ccco1)C3=O (configuration not stated)	none
Cc1cc(-c2nn(-c3ccccc3F)cc2CN2CCCC(O)C2)c(C)s1 (configuration not stated)	DUSP3 inh 53

Screening data from PubChem BioAssay.
